For some of these results: Entries with a potency or affinity are not part of this list.
Columns and labels:
Parameters in all cases: scale not given: direction of the effect not stated beside the values
[1] = target: Protein translocase subunit SecA (Escherichia coli (strain K12)) (UniProt P10408); assay: Assay to Identify E. coli SecA ATPase Inhibitors; assay type: functional; settings: 30 µM
[2] = target: T1, Ubiquitin-activating enzyme e1, putative (Leishmania donovani (strain BPK282A1)) (UniProt E9BSI1); assay: Leishmania donovani Ubiquitin Activating Enzyme (LdE1); assay type: functional; settings: 30 µM
T1 sequence (whole entry): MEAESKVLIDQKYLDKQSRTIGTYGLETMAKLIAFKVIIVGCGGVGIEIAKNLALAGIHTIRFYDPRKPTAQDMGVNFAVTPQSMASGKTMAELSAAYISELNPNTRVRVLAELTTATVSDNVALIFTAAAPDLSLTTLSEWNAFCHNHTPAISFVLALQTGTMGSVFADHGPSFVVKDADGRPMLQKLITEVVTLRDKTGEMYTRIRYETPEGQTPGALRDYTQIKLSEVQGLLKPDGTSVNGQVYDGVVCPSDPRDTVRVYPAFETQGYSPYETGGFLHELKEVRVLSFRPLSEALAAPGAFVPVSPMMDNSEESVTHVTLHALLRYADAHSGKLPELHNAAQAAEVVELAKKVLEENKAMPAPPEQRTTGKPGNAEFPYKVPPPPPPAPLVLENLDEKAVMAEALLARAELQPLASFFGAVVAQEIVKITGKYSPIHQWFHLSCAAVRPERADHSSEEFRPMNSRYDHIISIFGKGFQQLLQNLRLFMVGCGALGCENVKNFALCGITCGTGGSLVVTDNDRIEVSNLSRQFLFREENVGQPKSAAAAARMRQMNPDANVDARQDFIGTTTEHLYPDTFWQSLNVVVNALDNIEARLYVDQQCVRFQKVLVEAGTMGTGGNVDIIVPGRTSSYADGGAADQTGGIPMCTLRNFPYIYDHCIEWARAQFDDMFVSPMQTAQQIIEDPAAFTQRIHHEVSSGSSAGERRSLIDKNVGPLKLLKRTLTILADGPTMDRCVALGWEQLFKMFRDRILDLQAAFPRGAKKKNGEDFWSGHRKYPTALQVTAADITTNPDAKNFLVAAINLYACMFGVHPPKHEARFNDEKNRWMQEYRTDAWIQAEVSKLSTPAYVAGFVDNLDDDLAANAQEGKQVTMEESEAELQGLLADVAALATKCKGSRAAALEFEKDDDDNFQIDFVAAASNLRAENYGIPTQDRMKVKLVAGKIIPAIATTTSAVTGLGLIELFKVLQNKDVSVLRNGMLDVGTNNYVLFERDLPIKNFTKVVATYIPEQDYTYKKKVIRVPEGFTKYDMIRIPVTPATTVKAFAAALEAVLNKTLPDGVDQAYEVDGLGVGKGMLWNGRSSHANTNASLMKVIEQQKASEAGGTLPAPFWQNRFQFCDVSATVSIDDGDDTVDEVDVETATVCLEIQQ

[3] = target: AMP-activated protein kinase, AMPK (Homo sapiens) (UniProt P54646+O43741+P54619+Q9UGJ0+Q9Y478+Q13131+Q9UGI9); assay: AMP-dependent Kinase enzyme assay. An in vitro enzyme assay that detects ADP turnover that is directly proportional to AMPK activity. This uses naive AMPK that is activated during the assay with MK-8722; assay type: functional; settings: 30 µM
[4] = target: Sialic acid-binding Ig-like lectin 9 (Homo sapiens) (UniProt Q9Y336); assay: Hs-Siglec9 ALPHAscreen SOP 20170721; settings: 10 µM
Trypanosoma cruzi = assay: Trypanosoma cruzi phosphomannomutase and mannose-1-phosphate guanylyltransferase assay; assay type: functional; settings: 10 µM
[5] = target: T2, Arginase-2, mitochondrial (Homo sapiens) (UniProt P78540); assay: in vitro enzyme assay to detect the production of urea directly proportional to the activity of Arginase II; assay type: functional; settings: 33.3 µM; also: in the data most compounds retested in dose-response had high values
T2 sequence (whole entry): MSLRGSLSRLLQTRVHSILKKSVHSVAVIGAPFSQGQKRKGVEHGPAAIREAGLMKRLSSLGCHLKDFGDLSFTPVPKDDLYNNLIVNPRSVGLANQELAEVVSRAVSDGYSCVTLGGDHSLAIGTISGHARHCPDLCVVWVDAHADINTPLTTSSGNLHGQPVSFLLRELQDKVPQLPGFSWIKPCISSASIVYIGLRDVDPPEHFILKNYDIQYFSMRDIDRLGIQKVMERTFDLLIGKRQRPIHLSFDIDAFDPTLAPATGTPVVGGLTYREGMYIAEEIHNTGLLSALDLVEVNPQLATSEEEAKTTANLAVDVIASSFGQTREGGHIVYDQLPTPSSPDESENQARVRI

[6] = target: T3, Proteasome subunit beta (Trypanosoma cruzi) (UniProt O96673); assay: Trypanosoma cruzi proteasome chymotrypsin-like activity (TcProtChymo) assay.; also: in the data most compounds retested in dose-response had high values; assay type: functional; settings: 9.37 µM
T3 sequence (whole entry): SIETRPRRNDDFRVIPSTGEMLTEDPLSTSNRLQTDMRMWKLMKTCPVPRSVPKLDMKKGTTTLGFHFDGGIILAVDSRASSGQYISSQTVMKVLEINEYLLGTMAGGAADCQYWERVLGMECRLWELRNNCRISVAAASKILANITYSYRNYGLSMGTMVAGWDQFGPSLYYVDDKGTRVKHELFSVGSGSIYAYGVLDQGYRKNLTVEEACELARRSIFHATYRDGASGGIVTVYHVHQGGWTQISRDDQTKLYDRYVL

Homo sapiens = organism: Homo sapiens; assay: To identify inhibition of the IFN signalling (Jak-Stat) pathway via expression of an eGFP reporter gene under the control of an IFN-stimulated response element (ISRE) containing MxA promoter.; assay type: functional; settings: 30 µM
[7] = target: T4, Tyrosyl-tRNA synthetase, putative (Trypanosoma cruzi (strain CL Brener)) (UniProt Q4DSP6); assay: Trypanosoma cruzi tyrosyl tRNA synthetase (TcYRS) _High Tyrosine SOP; assay type: functional; settings: 30 µM; also: in the data most compounds retested in dose-response had high values
T4 sequence (whole entry): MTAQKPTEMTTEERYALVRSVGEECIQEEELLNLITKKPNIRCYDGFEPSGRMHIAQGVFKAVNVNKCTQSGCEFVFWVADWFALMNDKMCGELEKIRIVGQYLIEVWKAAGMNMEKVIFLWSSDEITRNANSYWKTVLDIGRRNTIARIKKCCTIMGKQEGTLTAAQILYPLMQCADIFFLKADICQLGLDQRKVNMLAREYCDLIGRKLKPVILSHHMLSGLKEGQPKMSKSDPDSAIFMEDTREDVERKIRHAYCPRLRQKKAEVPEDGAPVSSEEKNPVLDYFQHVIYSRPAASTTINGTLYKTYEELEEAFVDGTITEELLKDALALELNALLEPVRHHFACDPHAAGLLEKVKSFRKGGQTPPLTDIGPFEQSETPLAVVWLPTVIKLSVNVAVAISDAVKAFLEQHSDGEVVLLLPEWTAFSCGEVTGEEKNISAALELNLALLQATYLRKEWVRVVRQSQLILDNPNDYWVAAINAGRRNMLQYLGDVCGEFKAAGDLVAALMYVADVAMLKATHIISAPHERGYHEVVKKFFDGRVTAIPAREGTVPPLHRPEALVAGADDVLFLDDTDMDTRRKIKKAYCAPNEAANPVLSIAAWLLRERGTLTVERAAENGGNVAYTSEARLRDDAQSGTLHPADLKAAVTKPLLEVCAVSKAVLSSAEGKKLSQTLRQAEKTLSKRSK

[8] = target: T4, Tyrosyl-tRNA synthetase, putative (Trypanosoma cruzi (strain CL Brener)); assay: Trypanosoma cruzi tyrosyl tRNA synthetase (TcYRS) SOP; assay type: functional; settings: 30 µM
[9] = target: Chromo domain-containing protein 1 (Saccharomyces cerevisiae (strain ATCC 204508 / S288c) (Baker's yeast)) (UniProt P32657); assay: ScCHD-1 Enzyme Inhibition Assay; assay type: functional; settings: 30 µM; also: in the data most compounds retested in dose-response had high values
Chromo domain-containing protein 1 (Saccharomyces cerevisiae (strain ATCC 204508 / S288c) (Baker's yeast)), sequence (P32657 whole entry, the tested form may be a part): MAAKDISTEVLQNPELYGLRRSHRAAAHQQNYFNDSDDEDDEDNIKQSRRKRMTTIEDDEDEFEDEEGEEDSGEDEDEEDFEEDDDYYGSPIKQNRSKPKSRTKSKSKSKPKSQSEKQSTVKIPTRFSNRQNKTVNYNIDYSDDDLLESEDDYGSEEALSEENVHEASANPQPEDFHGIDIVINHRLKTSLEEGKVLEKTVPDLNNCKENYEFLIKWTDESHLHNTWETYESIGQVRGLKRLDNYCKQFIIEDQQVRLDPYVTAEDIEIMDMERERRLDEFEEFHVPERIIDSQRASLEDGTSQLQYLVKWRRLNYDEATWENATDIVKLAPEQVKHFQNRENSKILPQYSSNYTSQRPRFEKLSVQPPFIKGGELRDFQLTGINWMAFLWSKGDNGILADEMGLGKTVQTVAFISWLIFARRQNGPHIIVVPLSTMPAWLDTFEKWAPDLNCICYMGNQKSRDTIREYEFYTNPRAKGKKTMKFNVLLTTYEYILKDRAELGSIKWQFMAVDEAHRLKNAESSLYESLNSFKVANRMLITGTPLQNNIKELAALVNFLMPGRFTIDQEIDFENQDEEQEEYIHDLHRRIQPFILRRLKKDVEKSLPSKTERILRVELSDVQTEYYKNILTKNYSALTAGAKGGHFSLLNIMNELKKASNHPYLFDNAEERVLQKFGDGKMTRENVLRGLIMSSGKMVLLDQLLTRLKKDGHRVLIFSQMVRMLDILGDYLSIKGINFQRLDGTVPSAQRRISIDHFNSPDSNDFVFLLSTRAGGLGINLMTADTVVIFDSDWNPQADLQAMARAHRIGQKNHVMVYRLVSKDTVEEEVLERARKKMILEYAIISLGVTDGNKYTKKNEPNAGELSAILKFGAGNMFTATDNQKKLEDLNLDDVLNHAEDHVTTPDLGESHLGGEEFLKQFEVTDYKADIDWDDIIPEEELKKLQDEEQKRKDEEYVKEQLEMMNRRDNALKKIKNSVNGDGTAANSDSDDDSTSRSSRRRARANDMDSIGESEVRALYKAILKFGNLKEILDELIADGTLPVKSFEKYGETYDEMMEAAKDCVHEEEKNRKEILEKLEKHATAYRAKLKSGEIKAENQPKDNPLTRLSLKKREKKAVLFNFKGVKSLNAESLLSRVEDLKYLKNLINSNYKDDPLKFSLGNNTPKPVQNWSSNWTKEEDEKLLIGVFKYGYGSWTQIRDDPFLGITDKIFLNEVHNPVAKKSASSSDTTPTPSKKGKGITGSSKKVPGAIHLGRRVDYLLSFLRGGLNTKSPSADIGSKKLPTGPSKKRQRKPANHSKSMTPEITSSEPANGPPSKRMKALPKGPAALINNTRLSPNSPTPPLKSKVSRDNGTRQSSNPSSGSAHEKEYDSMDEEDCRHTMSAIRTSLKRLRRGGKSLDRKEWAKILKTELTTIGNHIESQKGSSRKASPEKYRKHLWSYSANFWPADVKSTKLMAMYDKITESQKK

Protein translocase subunit SecA (Escherichia coli (strain K12)), sequence (P10408 whole entry): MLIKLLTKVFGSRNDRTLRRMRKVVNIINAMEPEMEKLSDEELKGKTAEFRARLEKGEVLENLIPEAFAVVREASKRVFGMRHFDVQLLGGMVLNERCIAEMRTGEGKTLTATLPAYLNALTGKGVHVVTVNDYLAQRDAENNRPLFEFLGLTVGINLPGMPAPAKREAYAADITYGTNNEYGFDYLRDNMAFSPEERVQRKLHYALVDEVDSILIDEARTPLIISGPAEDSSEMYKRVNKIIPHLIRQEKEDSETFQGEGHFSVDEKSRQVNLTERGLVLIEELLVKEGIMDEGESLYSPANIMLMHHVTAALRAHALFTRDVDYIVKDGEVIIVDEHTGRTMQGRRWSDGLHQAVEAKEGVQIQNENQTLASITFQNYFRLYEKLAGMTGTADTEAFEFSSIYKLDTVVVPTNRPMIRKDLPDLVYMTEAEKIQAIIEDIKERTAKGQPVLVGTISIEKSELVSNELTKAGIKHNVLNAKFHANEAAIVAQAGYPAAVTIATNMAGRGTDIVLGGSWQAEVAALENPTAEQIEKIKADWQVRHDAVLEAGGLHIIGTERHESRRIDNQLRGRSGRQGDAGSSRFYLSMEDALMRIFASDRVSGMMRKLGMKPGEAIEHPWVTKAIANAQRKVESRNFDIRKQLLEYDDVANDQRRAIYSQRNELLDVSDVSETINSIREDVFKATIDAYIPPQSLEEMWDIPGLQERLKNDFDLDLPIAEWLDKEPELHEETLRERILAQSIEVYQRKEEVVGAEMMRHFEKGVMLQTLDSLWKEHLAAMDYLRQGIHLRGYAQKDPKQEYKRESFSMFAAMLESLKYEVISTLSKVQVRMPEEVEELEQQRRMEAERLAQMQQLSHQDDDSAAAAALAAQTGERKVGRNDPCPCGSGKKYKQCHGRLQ
Sialic acid-binding Ig-like lectin 9 (Homo sapiens), sequence (Q9Y336 whole entry): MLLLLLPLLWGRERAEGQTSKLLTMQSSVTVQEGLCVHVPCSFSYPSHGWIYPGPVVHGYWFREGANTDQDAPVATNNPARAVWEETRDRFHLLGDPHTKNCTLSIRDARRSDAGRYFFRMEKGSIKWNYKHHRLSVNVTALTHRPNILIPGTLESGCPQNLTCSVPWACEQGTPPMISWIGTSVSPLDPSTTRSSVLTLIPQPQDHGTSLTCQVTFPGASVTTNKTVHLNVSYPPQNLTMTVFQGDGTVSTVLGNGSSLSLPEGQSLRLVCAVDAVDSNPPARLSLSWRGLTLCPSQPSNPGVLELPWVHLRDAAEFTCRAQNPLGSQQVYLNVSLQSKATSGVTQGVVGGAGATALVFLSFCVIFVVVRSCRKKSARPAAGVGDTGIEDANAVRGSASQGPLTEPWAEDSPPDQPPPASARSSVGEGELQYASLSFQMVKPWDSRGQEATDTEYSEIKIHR

Structure (SMILES)	Percent Effect [1] [%]	Percent Effect [2] [%]	Percent Effect [3] [%]	Percent Effect [4] [%]	Percent Effect (Trypanosoma cruzi) [%]	Percent Effect [5] [%]	Percent Effect [6] [%]	Percent Effect (Homo sapiens) [%]	Percent Effect [7] [%]	Percent Effect [8] [%]	Percent Effect [9] [%]
COc1cc(C(C)=O)ccc1OCC(=O)N(C)Cc1cnn(C)c1	-4.48	21.1	-7.57	7.64	4.76	1.44	6.18	6.99	6.4	25.9	-10.6
CCc1nc(CN2CCCC(NCc3nc4cccnc4[nH]3)C2)no1 (stereo unspecified)	-0.119	20.2	-9.6	-10.5	2.36	0	5.98	11.5	10.3	16.5	-8.46
O=C1COc2ccc(C(=O)NS(=O)(=O)c3ccc(F)cc3F)cc2N1	-2.51	-7.89	6.3	-2.06	2.15	-4.32	-1.78	-9.03	4.43	3.7	6.46
O=C(c1ccc(O)cc1)N1CCN(C(=O)c2ccc3c(c2)COC3)CC1	-4.15	10.1	-4.98	13.3	-1.98	-2.66	4.01	-19.9	4.43	8.86	-6.29
Cc1nc(C)n(C2CCCN(C(=O)CCCn3ccnc3)C2)n1 (stereo unspecified)	-8.21	0	0.109	0.244	-3.91	2.92	10.4	5.38	4.95	3.66	-1.65
CC(C)C(=O)NCC(=O)N(C)C1CCCN(CCc2ccccc2)C1 (stereo unspecified)	-2.17	10.8	0.942	15.5	4.25	-0.952	11.9	-0.751	3.7	4.88	-5.28
CC(NC(=O)NCCCN1CCCCCC1)c1nncn1C (stereo unspecified)	-2.66	10.8	-6.67	18.7	6.78	-6.47	-5.03	18	5.94	18.3	-3.61
CNc1cc(C2CCCN2Cc2ccccc2OCC(=O)O)ccn1 (stereo unspecified)	-3.95	1.35	11.6	2.57	-3.16	0.232	2.34	4.49	5.38	9.09	-8.55
Cn1cc(C2COC3(CCN(C(=O)c4ccc(F)cc4)CC3)C2)cn1 (stereo unspecified)	-3.35	8.11	6.34	-3.51	-2.25	7.33	19.9	-15	2.16	17.9	2.2
Cc1cccc(NC(=O)NCCCn2nc3ccccn3c2=O)c1C	-5.55	2.7	-32	-5.5	0.0943	0	-1.26	6.71	8.37	6.17	-9.2
Cc1cc(N2CCN(Cc3ccccc3)CC(O)C2)cc(C)n1 (stereo unspecified)	-7.08	-2.7	1.17	11.4	-1.74	-3.81	2.07	20.1	-0.529	4.88	-1.99

— ChEMBL document CHEMBL3988442, “University of Dundee, Small-Polar-MMV Screening Library” (2021)
